POLI inh = inhibitors of human DNA polymerase iota. Q9UNA4. Pol iota fluorescent replication assay, 10 min. Potency, µM (highest dose often 115 µM), without a hit: at the highest dose activity, negative = inhibition, usual class: inhibitors. 390,000 compounds, 1% hits; further: potency means the concentration at half of the fitted maximal effect
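Fluorescent replication assay read twice, at 0 min and 10 min after adding 50 nM (final) substrate. Enzyme (10 nM) and compounds were first incubated 15 min at room temperature; enzyme-free buffer wells were negative controls.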
Pol eta inh = blocks human DNA polymerase eta activity; 390,000 compounds, 1.2% hits; Q9Y253; recombinant Pol eta, fluorescent DNA replication assay; Potency, µM (series often up to 114 µM), for the others: top-dose activity change, negative = inhibition, usual class: inhibitors; further: potency means the concentration at half of the fitted maximal effect; on the % scale 0 is the no-effect control and ±100 the full control effect
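Fluorescent replication assay: 50 nM final substrate added after a 15 min room-temperature compound preincubation with 10 nM enzyme. Signal taken at 0 min and again at 10 min.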
WRN helicase inh = WRN helicase (human) inhibition | WRN helicase unwinding, fluorescent forked duplex, kinetic | Potency, µM (series often up to 114 µM), for inactives: top-dose activity change, negative = inhibition, hits mostly inhibitors | 360,000 compounds, 0.46% hits; further: potency means the concentration at half of the fitted maximal effect; on the % scale 0 is the no-effect control and ±100 the full control effect; nearly all actives have a fitted effect of over 55% in size
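Kinetic fluorescence helicase assay: unwinding of a quenched forked DNA duplex (100 nM final) with 2 mM ATP final raises red fluorescence (525/598 nm). Compounds sat 15 min at room temperature with 20 nM WRN beforehand.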
Pol beta inh = inhibitors of human DNA polymerase beta; AID 485314; 340,000 compounds, 1.3% hits; P06746; Pol beta primer extension/strand displacement, fluorescence kinetic; Potency, µM (doses to about 114 µM), inactives show at the highest dose activity change, negative = inhibition, hits mostly inhibitors; further: potency means the concentration at half of the fitted maximal effect; on the % scale 0 is the no-effect control and ±100 the full control effect
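Preincubation: enzyme (10 nM) with compound, 15 min, RT. Reaction: substrate added to 50 nM final. Reads: 0 and 10 min. Analysis: normalized, Hill fit.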
PI5P4K alpha inh = inhibitors of human PI5P4K alpha; P48426; PI5P4Kalpha enzyme, ADP-Glo luminescence, 60 min; stronger effect = lower value; max response, %; 330,000 compounds, 1.2% hits; AID 652105; active means max response of -50% or lower; inconclusive means between -30% and -50%; inactive means -30% or higher; further: value at the top dose of about 77 µM; on the % scale 0 is the no-effect control and ±100 the full control effect
Target sequence (P48426 whole entry, looked up): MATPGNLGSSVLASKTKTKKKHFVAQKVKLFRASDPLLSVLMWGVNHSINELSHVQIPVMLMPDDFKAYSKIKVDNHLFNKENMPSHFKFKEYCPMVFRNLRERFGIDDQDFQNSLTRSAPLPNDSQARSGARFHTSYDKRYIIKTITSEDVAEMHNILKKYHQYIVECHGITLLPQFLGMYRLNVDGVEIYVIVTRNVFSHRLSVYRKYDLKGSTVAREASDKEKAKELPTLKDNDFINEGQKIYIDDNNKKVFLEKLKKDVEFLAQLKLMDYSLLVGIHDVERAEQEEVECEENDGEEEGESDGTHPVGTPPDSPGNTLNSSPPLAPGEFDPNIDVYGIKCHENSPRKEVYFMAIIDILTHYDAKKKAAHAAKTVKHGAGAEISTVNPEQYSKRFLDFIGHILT
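Single end-point luminescence (ADP-Glo) quantified ADP from PI5P4Kalpha turnover; ATP 5 microM final, 1 h at RT, 0.1% CHAPS and 0.28 mM EGTA in HEPES pH 7.4.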
POLK inh = blocks human DNA polymerase kappa activity | purified Pol kappa, fluorescent DNA synthesis assay, 10 min | Potency, µM (series often up to 107 µM), for inactives: at the top dose activity, negative = inhibition, most hits filed as inhibitors | Q9UBT6 | 400,000 compounds, 0.53% hits; further: potency means the concentration at half of the fitted maximal effect; on the % scale 0 is the no-effect control and ±100 the full control effect
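10 nM Pol kappa preincubated 15 min at room temperature with compounds, then reaction started with substrate at 50 nM final. Fluorescence read kinetically at 0 and 10 min; buffer-only wells served as negative control.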
ADP-Glo counter = ADP-Glo luciferase interference, PI5P4K counter-screen. ADP-Glo detection counter-screen, luciferase luminescence, no enzyme. Potency, µM (doses to about 76.9 µM), for the others: top-dose activity change, negative = inhibition, hits mostly inhibitors. 1,100 tested, under 10 active. shares compounds with PI5P4K alpha inh
Starred values were filed as active, the others as inactive; ? = inconclusive; nt = not tested or not shown; [ ] = another dose, or the depositor's remark. A selection: hits, their analogues and other compounds. The true share with any hit is near 2.8%. Unless noted, the call rests on the fitted dose curve; in most records, active means well fitted curve in the direction sought with a large enough effect; inconclusive means small, poorly fitted or top-dose-only effect, or another doubt; inactive means no such curve, though single readings can be large; an effect the other way counts as inactive or inconclusive.

SMILES | POLI inh | Pol eta inh | WRN helicase inh | Pol beta inh | PI5P4K alpha inh | POLK inh | ADP-Glo counter
Cc1cc(NC(=O)CCCn2cc([N+](=O)[O-])cn2)n(Cc2ccc(F)cc2)n1 | 79µM* | ? | 3%[11.6 µM] | 25% | -68* | ? | -12%
OC(c1ccc(Cl)c(F)c1)c1ncc(-c2ccc(Oc3ccccc3)cc2)[nH]1 (stereo not drawn) | nt | nt | -6% | nt | -57* | nt | -5%
O=C(CN1C(=O)CCC1=O)Nc1nc2c(F)cc(F)cc2s1 | 7% | -17% | 8% | nt | -8 | 10% | nt
COc1ccc(NC(=O)c2c(NCc3cccs3)sc3c2CCCC3)cc1 | 5% | -1% | nt | -14% | nt | -10%[60.1 µM] | nt
Cc1ccc(S(=O)(=O)N2CCN(C(=O)c3cccc(-n4cccc4)c3)CC2)cc1 | 22µM* | 18µM* | ? | nt | -52* | 79µM* | -10%
O=S(=O)(c1ccccc1)c1nc(-c2ccco2)oc1N1CCCCCC1 | -5% | -27% | -21% | -1% | -53* | -14% | -10%
CN(C(=O)c1cccc(NC(=O)Cc2cccc(NC(=O)C3CCCN(C(=O)C4CCC4)C3)c2)c1)C1CCC1 (stereo not drawn) | 18% | -7% | -10% | nt | 4 | 15% | nt
CC(=O)Nc1cccc(NC(=O)CSc2nc(C3CC3)nc3ccccc23)c1 | 28% | -17% | -13% | ? | 4 | -4% | nt
CCOC(=O)C(Cc1ccnc2ccccc12)=NO | 45% | -18% | -1% | nt | 1 | -19% | nt
CCOc1ccccc1NC(=O)c1cc2cc3cc(C)ccc3nc2s1 | 5% | -12% | nt | -21% | nt | -4%[60.1 µM] | nt
S=c1[nH]nc(-c2cc(-c3ccccc3)n[nH]2)n1/N=C/c1cccs1 | 28% | -7% | -10% | ? | -19 | -3% | nt
O=C1OCCN1N1CCOC1=O | 40% | -2% | -5% | nt | 3 | 0% | nt
Cc1ccccc1CN1C(=O)C(C)Sc2ccc(-c3ccco3)cc21 (stereo not drawn) | nt | nt | -20% | nt | -54* | nt | -4%
O=C1NCCN1CCNc1nc(NCC2CC2)nc2cc(-c3ccccc3)sc12 | nt | nt | 6% | nt | ? | nt | nt
O=C(O)CCCCCCCCCCCNC(=O)NC12CC3CC(CC(C3)C1)C2 | ? | -5% | -6% | nt | -3 | -16% | nt
COC(=O)c1ccc2nc(-c3ccco3)c(Cc3ccc(OC)cc3C)n2c1 | nt | nt | -34% | nt | -80* | nt | 1%
CC1Sc2ccc(S(=O)(=O)CCC(=O)N3CCN(c4ccccc4F)CC3)cc2NC1=O (stereo not drawn) | 36% | -7% | 2% | -1% | 0 | 1% | nt
O=C(CCCn1c(SCC(=O)NC2CCCCC2)nc2ccccc2c1=O)NCC1CCCO1 (stereo not drawn) | -2% | -16% | -6% | 4% | 19 | 1% | nt
Cc1cccn2c(=O)c3cc(C(=O)NCc4ccco4)c(=N)n(CCc4ccccc4)c3nc12 | ? | ? | -14% | ? | -10 | -26% | nt
O=C(Nc1c(Cl)cc([N+](=O)[O-])cc1Cl)c1cc(Cl)ccc1O | 17% | nt | nt | nt | nt | 0% | nt
CC(C)Cc1nnc(NC(=O)CC(=O)Nc2ccccc2C(=O)O)s1 | ? | -7% | -12% | -2% | -57* | 7% | 0%
O=C1N/C(=C/c2cccn2-c2ccc(F)cc2)C(=O)N1Cc1ccccc1 | -16%[58.9 µM] | -3% | 1% | 8% | nt | -1% | nt
CC(C)(C)NC(=O)Nc1ccc(Cn2cc(C(F)(F)F)ccc2=O)cc1 | 98% | -9% | -15% | 0% | -55* | -3% | -1%
CCCNC(=O)C1CCN(S(=O)(=O)c2ccc3[nH]c(=O)ccc3c2)CC1 | -4% | -4% | 4% | 6% | -15 | 6% | nt
O=c1cc(CN2CCN(S(=O)(=O)c3cccc(Cl)c3)CC2)c2ccc(O)cc2o1 | ? | ? | -3%[11.6 µM] | nt | -74* | -13% | -6%
SMILES | POLI inh | Pol eta inh | WRN helicase inh | Pol beta inh | PI5P4K alpha inh | POLK inh | ADP-Glo counter
Cc1cc2ccccc2nc1SCC(=O)NC1CCCC1 | 85% | -15% | -31% | 17% | -65* | -5% | 6%
Cc1ccc(-c2csc(NC(=O)Cc3ccc(F)cc3)n2)o1 | 90% | -28% | -33% | -1% | -56* | 1% | 4%
O=C(NCCn1cc(SCc2ccc(Br)cc2)c2ccccc21)c1cccs1 | 8% | -23% | nt | -1% | nt | 0% | nt
O=c1cc(CN(Cc2ccccc2)Cc2ccccc2)c2c(ccc3ccccc32)o1 | nt | nt | -7% | nt | -8 | nt | nt
Cc1cc(NC(=O)c2sc(Nc3cccc(C(F)(F)F)c3)nc2N)no1 | 13% | 5% | -12% | 23% | -67* | -12% | 2%
COc1ccc(CCC(=O)NC2CC(=O)N(c3ccc(OC)cc3)C2)cc1 (stereo not drawn) | 6% | -12% | nt | -3% | nt | -9%[60.1 µM] | nt
CN(C1(C)CCS(=O)(=O)C1)S(=O)(=O)c1ccc2ccccc2c1 (stereo not drawn) | 15% | 0% | 5% | nt | 2 | -9% | nt
COc1ccc(CCN2CC(C(=O)Nc3cc(S(C)(=O)=O)ccc3Cl)CC2=O)cc1OC (stereo not drawn) | 25% | -16% | -3% | nt | -4 | -18% | nt
CCC(=O)Oc1ccc(C(=O)Nc2c[nH]c(=O)[nH]c2=O)cc1 | 2% | -4% | -8% | 6% | -53* | -4% | -6%
CC(=O)Oc1ccc(C(=O)Nc2cccc(C(=O)Nc3ccccc3C(=O)O)c2)cc1 | -8% | 9% | -12% | 4% | -51* | -7% | 3%
COc1cc([N+](=O)[O-])ccc1NC(=S)NNC(=O)c1ccc2c(c1)OCO2 | 19% | ? | -4% | -22% | ? | 8% | nt
NC(=O)C1CCN(c2cc(Cl)nc(N)n2)CC1 | ? | -5% | -21% | -2% | -53* | 0% | 3%
O=S(=O)(Nc1nccs1)c1cc(Cl)ccc1Cl | ? | 25µM* | -12%[57.1 µM] | -2% | -51* | 0% | -1%

Assay outcomes from PubChem.
